Cardio protect – modulators protecting cardiomyocytes from myocardial damage. AID 588492. 360,000 tested, 0.63% active. H9c2 cardiomyocytes, H2O2 injury protection, ATPLite, 2 h. protection from H2O2 cell death, % at 20 µM;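 active means compounds giving at least 50% protection of heart cells from peroxide-induced death in the single-dose screen, raw or plate-pattern-corrected value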
CRFBP-R2 agonist – agonists of human CRF-binding protein/CRF-R2 receptor complex; HEK293 CRF-R2/CRF-BP, calcium dye fluorescence (FLIPR); percent of saturating CRF peptide response; activation, % at 13.2 µM; 350,000 tested, 0.46% active;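 active means activation of at least 50%, plus an integration ratio under a set limit after plate pattern correction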
H9c2 TAG inh – triacylglycerol accumulation inhibition. H9c2 cells, Nile Red lipid (TAG) fluorescence; cells loaded with 200 µM oleic acid. inhibition, % at 12.5 µM. 230,000 tested, 0.66% active;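 active means pattern-corrected inhibition of lipid staining of at least 50% with the nuclear-stain viability signal not falling by more than 50%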
iPSC survival up – enhancers of human iPSC single-cell survival; 360,000 tested, 0.044% active; hiPSC single-cell survival, ATPlite luminescence; 100% = ROCK inhibitor wells, 0% = DMSO; AID 602274; survival enhancement, % at 20 µM; in the data active means survival enhancement above about 18%;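 further: cells exposed to compounds for 16 hours before the ATP read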
SKN-1 inh – C. elegans SKN-1 inhibition; C. elegans VP596 Pgst-4::GFP/RFP ratio, acrylamide-induced, 24 h; inhibition, % at 21.8 µM; 360,000 tested, 0.49% active; AID 624304;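 active means interference check ratio from 0.5 to 1.5 plus GFP to RFP signal ratio inhibition reaching or exceeding a fixed threshold, cut at about 30% in these data, passing the limit was not always enough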
CRFBP-R2 block – blocks CRF-induced signaling of the CRF-BP/CRF-R2 complex. 350,000 tested, 0.59% active. inhibition, % at 11.8 µM. HEK293 CRF-R2/CRF-BP, CRF-induced calcium fluorescence;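 active means inhibition of the ligand-induced calcium signal above about 50% at the single tested concentration, limit read from the data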
A number is an active result; i = inactive; nt = not tested or not shown. The list is not random: actives were taken first. Their share in the collection is about 2.5%.

SMILES	Cardio protect	CRFBP-R2 agonist	H9c2 TAG inh	iPSC survival up	SKN-1 inh	CRFBP-R2 block
CN(C)CCNC(=O)c1cccc(-c2cnc3c(NC=O)cc(-c4ccc(F)cc4)cn23)c1	i	nt	i	i	i	nt
CCOc1cc(/C=N/Nc2cc(C)nc(-n3nc(C)cc3C)n2)ccc1O	i	i	67.6	i	i	i
CCCCn1c(=O)[nH]c(=O)c2c1nc(Cn1ncc(Cl)c(Cl)c1=O)n2CCC	i	i	nt	20.0	i	i
CC1(C)CC(NCCN2CCN(C3=CC(=C(C#N)C#N)CC(C)(C)C3)CC2)=CC(=C(C#N)C#N)C1	56	i	i	i	i	i
COc1ccc(NC(=O)CSc2nnc3ccc(-c4ccncc4)nn23)cc1OC	i	i	i	i	i	i
CC(C)CN(C(=O)c1cc(Cl)nc2ccccc12)C1CCS(=O)(=O)C1 (stereo unspecified)	i	i	i	i	i	i
Cc1cc(=O)oc2cc(O[C@@H]3O[C@H](CO)[C@@H](O)[C@H](O)[C@H]3O)ccc12	i	i	nt	i	i	i
CC(C)(C)OC(=O)NCCCCCNC(=O)c1[nH]cnc1C(=O)Nc1cc(Br)ccc1F	63.9	i	i	i	i	i
Cc1ccc(S(=O)(=O)N2[C@@H](c3cccc(Cl)c3)C(C(=O)OC(C)(C)C)=CC[C@H]2c2ccc(C(C)C)cc2)cc1	i	nt	nt	i	i	nt
COc1ccccc1N1CN(S(=O)(=O)c2ccc(C)cc2)c2nc3ccccc3nc21	i	i	i	i	i	i
Oc1ccccc1Nc1nc(NCC2CCCO2)c2ccccc2n1 (stereo unspecified)	i	i	i	i	i	i
O=C(NCC1CCCO1)C(c1ccc(F)cc1)N(C(=O)Cn1nnc(-c2ccc(F)cc2)n1)c1cccc(O)c1 (stereo unspecified)	56	i	i	i	i	i
O=c1[nH]c2cc(F)ccc2c2ccc(F)cc12	61.5	i	i	i	i	i
CC1CCCC(C)N1C(=O)CSc1nc(N)c(-c2ccccc2)c(=O)[nH]1 (stereo unspecified)	i	i	nt	i	i	i
CCCCNC(=O)OCC(CC)NC(=O)OCC(C)C (stereo unspecified)	i	i	i	i	36	i
COc1ccc(S(=O)(=O)N2CC(O)CC2C(=O)OCc2nc3sc(C)c(C)c3c(=O)[nH]2)cc1 (stereo unspecified)	79	i	nt	i	i	i
CCCCn1c(=O)[nH]c(=O)c2c1nc(CN1C(=O)c3ccccc3S1(=O)=O)n2CCC	i	i	nt	i	i	i
CCOc1ccc(-c2nc(-c3cccnc3)no2)cc1	i	i	i	i	53	i
CCCS(=O)(=O)c1c(S(=O)(=O)CCC)c2c(C)cccn2c1C(N)=O	i	i	nt	i	i	i
O=C(Nc1nnc(C(F)(F)F)s1)c1ccc(Br)s1	i	97.9	i	i	i	54.3
CN(C)c1ccc(C2C=C(c3ccc(Cl)cc3OC(F)F)Nc3ncnn32)cc1 (stereo unspecified)	i	59	nt	i	i	i
CSc1ncccc1C(=O)N(C)CC(=O)Nc1cccc(F)c1	i	i	i	i	i	99.7
O=C(NC(CO)(CO)CO)c1coc(=O)c(Br)c1	i	i	nt	i	i	i
Cc1ccc2nc(N(CCCN(C)C)C(=O)c3ccc(S(=O)(=O)N4CCc5ccccc5C4)cc3)sc2c1	i	i	69.2	i	i	i
O=[N+]([O-])c1ccc(N/N=C\c2cccn2-c2ccccc2)nc1	i	i	55.6	i	i	i
SMILES	Cardio protect	CRFBP-R2 agonist	H9c2 TAG inh	iPSC survival up	SKN-1 inh	CRFBP-R2 block
O=C(CCCc1cccs1)Nc1ccc2c(c1)OCO2	i	i	i	i	i	58
COc1ccccc1/C=N/NC(=O)CC(=O)NCc1cccnc1	i	i	nt	i	i	i
CCN(C[C@H]1N[C@@](Cc2ccccc2)(C(=O)OC)[C@H]2C(=O)N(C)C(=O)[C@@H]12)S(=O)(=O)c1ccc(OC(F)(F)F)cc1	i	i	i	i	i	i
CC(NC(=O)Nc1nnc(C(F)(F)F)s1)(C(F)(F)F)C(F)(F)F	i	59.4	i	i	32.4	i
CN(CCOC(=O)C1c2ccccc2Oc2ccccc21)C(C)(C)C	i	i	i	i	i	50.4
Cc1ccc(F)c(S(=O)(=O)NC(=O)C2(C)CCN2C(=O)Cc2cccs2)c1 (stereo unspecified)	i	nt	i	i	i	nt
C[C@H](CO)N1C[C@H](C)[C@@H](CN(C)C(=O)c2ccc3ccn(C)c3c2)OCc2cn(nn2)CCCC1=O	i	i	i	i	i	63.3
COc1cc(OC)cc(-c2c(C#Cc3ccsc3)c3cc(-c4cc(OC)c(OC)c(OC)c4)ccc3n2C)c1	i	i	i	i	i	i
COc1ccc(OC)c(C=C2CCc3ccccc3C2=O)c1	i	nt	nt	i	i	nt
Cc1ccc(N=Nc2ccc3ccccc3c2O)cc1	i	i	nt	i	i	i
COc1ccc(C(C)=NNc2ccc([N+](=O)[O-])cc2S(=O)(=O)Nc2ccccc2C(=O)O)c(OC)c1	i	i	i	i	i	65.7

Screening data (PubChem)
